Measured values as given in PubChem BioAssay AID1159580 (chemical genetic matrix, 2015).
Out of some 5,500 compounds screened, about 2,000 (36%) were called active. About 18% were inconclusive and are not listed. Rule as the data show it: active = normalized growth mostly below about 0.91 (no sharp cut-off); inconclusive = no clear call, values can overlap the other calls; inactive = mostly above about 0.92. Some of the results follow.

Assay: chemical genetic growth profiling, strain panel (AID 1159580);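 also: tested at 20 µM; growth read once vehicle control cultures reached saturation at 30 °C; 1 = growth at the plate median or of vehicle wells; lower values mean less growth of the strain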
Conditions: growth OD

Measured: normalized growth

CC[C@@H](C(=O)O)[C@@H]1O[C@@H]([C@@H](C)[C@H](O)[C@H](C)C(=O)[C@H](CC)[C@H]2O[C@]3(C=C[C@@H](O)[C@]4(CC[C@@](C)(C5CC[C@](O)(CC)[C@H](C)O5)O4)O3)[C@H](C)C[C@@H]2C)[C@@H](C)C[C@H]1C (stereo partly specified)
inactive: S. cerevisiae deletion strains, locus YDL185W, strain tfp1, stronger effect = lower value 0.993 | S. cerevisiae deletion strains, locus YOL012C, strain htz1 0.22
active: S. cerevisiae deletion strains, locus YAL013W, strain DEP1, stronger effect = lower value 0.858 | S. cerevisiae deletion strains, locus YBR021W, strain FUR4, stronger effect = lower value 0.168 | S. cerevisiae deletion strains, locus YBR229C, strain ROT2, stronger effect = lower value 0.405 | S. cerevisiae deletion strains, locus YCL029C, strain bik1, stronger effect = lower value 0.559 | S. cerevisiae deletion strains, locus YDL035C, strain GPR1, stronger effect = lower value 0.478 | S. cerevisiae deletion strains, locus YDL074C, strain BRE1, stronger effect = lower value 0.412 | S. cerevisiae deletion strains, locus YDL101C, strain DUN1, stronger effect = lower value 0.214 | S. cerevisiae deletion strains, locus YDL134C, strain PPH21, stronger effect = lower value 0.313 | S. cerevisiae deletion strains, locus YDL192W, strain arf1, stronger effect = lower value 0.0725 | S. cerevisiae deletion strains, locus YDR101C, strain arx1, stronger effect = lower value 0.569 | S. cerevisiae deletion strains, locus YDR150W, strain NUM1, stronger effect = lower value 0.426 | S. cerevisiae deletion strains, locus YDR162C, strain NBP2, stronger effect = lower value 0.0697 | S. cerevisiae deletion strains, locus YDR318W, strain mcm21, stronger effect = lower value 0.224 | S. cerevisiae deletion strains, locus YDR388W, stronger effect = lower value 0.117 | S. cerevisiae deletion strains, locus YDR502C, strain sam2, stronger effect = lower value 0.317 | S. cerevisiae deletion strains, locus YEL061C, strain CIN8, stronger effect = lower value 0.724 | S. cerevisiae deletion strains, locus YER110C, stronger effect = lower value 0.861 | S. cerevisiae deletion strains, locus YER155C, strain BEM2, stronger effect = lower value 0.796 | S. cerevisiae deletion strains, locus YER167W, strain BCK2, stronger effect = lower value 0.294 | S. cerevisiae deletion strains, locus YGL078C, strain dbp3, stronger effect = lower value 0.378 | S. cerevisiae deletion strains, locus YGL086W, strain mad1, stronger effect = lower value 0.331 | S. cerevisiae deletion strains, locus YGL248W, strain PDE1, stronger effect = lower value 0.282 | S. cerevisiae deletion strains, locus YGR078C, strain PAC10, stronger effect = lower value 0.621 | S. cerevisiae deletion strains, locus YGR135W, strain pre9, stronger effect = lower value 0.781 | S. cerevisiae deletion strains, locus YGR229C, strain SMI1, stronger effect = lower value 0.15 | S. cerevisiae deletion strains, locus YGR252W, strain gcn5, stronger effect = lower value 0.312 | S. cerevisiae deletion strains, locus YHR030C, strain SLT2, stronger effect = lower value 0.142 | S. cerevisiae deletion strains, locus YHR079C, strain IRE1 (second series), stronger effect = lower value 0.39 | S. cerevisiae deletion strains, locus YHR094C, strain hxt1, stronger effect = lower value 0.278 | S. cerevisiae deletion strains, locus YHR129C, strain ARP1, stronger effect = lower value 0.209 | S. cerevisiae deletion strains, locus YHR200W, strain rpn10, stronger effect = lower value 0.691 | S. cerevisiae deletion strains, locus YIL066C, strain RNR3, stronger effect = lower value 0.385 | S. cerevisiae deletion strains, locus YIL073C, strain SPO22, stronger effect = lower value 0.127 | S. cerevisiae deletion strains, locus YIL125W, strain kgd1, stronger effect = lower value 0.12 | S. cerevisiae deletion strains, locus YIR030C, strain dcg1, stronger effect = lower value 0.461 | S. cerevisiae deletion strains, locus YJL095W, strain BCK1, stronger effect = lower value 0.232 | S. cerevisiae deletion strains, locus YJL134W, strain LCB3, stronger effect = lower value 0.244 | S. cerevisiae deletion strains, locus YJL168C, strain set2, stronger effect = lower value 0.448 | S. cerevisiae deletion strains, locus YJL187C, strain SWE1 (second series), stronger effect = lower value 0.287 | S. cerevisiae deletion strains, locus YJR043C, strain POL32, stronger effect = lower value 0.552 | S. cerevisiae deletion strains, locus YJR075W, strain HOC1, stronger effect = lower value 0.6 | S. cerevisiae deletion strains, locus YKL009W, strain mrt4, stronger effect = lower value 0.874 | S. cerevisiae deletion strains, locus YKL068W, stronger effect = lower value 0.257 | S. cerevisiae deletion strains, locus YKL085W, strain MDH1 (second series), stronger effect = lower value 0.164 | S. cerevisiae deletion strains, locus YKL085W, strain MDH1, stronger effect = lower value 0.164 | S. cerevisiae deletion strains, locus YKL190W, strain CNB1, stronger effect = lower value 0.295 | S. cerevisiae deletion strains, locus YKR001C, strain vps1, stronger effect = lower value 0.0696 | S. cerevisiae deletion strains, locus YLR039C, strain RIC1, stronger effect = lower value 0.115 | S. cerevisiae deletion strains, locus YLR058C, strain SHM2, stronger effect = lower value 0.432 | S. cerevisiae deletion strains, locus YLR102C, strain apc9, stronger effect = lower value 0.431 | S. cerevisiae deletion strains, locus YLR262C, strain YPT6, stronger effect = lower value 0.125 | S. cerevisiae deletion strains, locus YLR268W, strain sec22, stronger effect = lower value 0.291 | S. cerevisiae deletion strains, locus YLR330W, strain CHS5, stronger effect = lower value 0.237 | S. cerevisiae deletion strains, locus YLR342W, strain FKS1 (second series), stronger effect = lower value 0.2 | S. cerevisiae deletion strains, locus YLR371W, strain rom2, stronger effect = lower value 0.147 | S. cerevisiae deletion strains, locus YLR418C, strain cdc73, stronger effect = lower value 0.162 | S. cerevisiae deletion strains, locus YML016C, strain PPZ1, stronger effect = lower value 0.402 | S. cerevisiae deletion strains, locus YML032C, strain rad52, stronger effect = lower value 0.586 | S. cerevisiae deletion strains, locus YML124C, strain tub3, stronger effect = lower value 0.385 | S. cerevisiae deletion strains, locus YMR078C, strain ctf18, stronger effect = lower value 0.857 | S. cerevisiae deletion strains, locus YMR223W, strain ubp8, stronger effect = lower value 0.465 | S. cerevisiae deletion strains, locus YMR263W, strain SAP30, stronger effect = lower value 0.763 | S. cerevisiae deletion strains, locus YMR307W, strain GAS1, stronger effect = lower value 0.129 | S. cerevisiae deletion strains, locus YNL067W, strain RPL9B, stronger effect = lower value 0.629 | S. cerevisiae deletion strains, locus YNL128W, strain TEP1, stronger effect = lower value 0.377 | S. cerevisiae deletion strains, locus YNL153C, strain GIM3, stronger effect = lower value 0.31 | S. cerevisiae deletion strains, locus YNL233W, strain BNI4, stronger effect = lower value 0.2 | S. cerevisiae deletion strains, locus YNL250W, strain rad50, stronger effect = lower value 0.262 | S. cerevisiae deletion strains, locus YNL271C, strain bni1, stronger effect = lower value 0.119 | S. cerevisiae deletion strains, locus YNL298W, strain CLA4, stronger effect = lower value 0.111 | S. cerevisiae deletion strains, locus YNL307C, strain MCK1, stronger effect = lower value 0.229 | S. cerevisiae deletion strains, locus YNL322C, strain KRE1, stronger effect = lower value 0.262 | S. cerevisiae deletion strains, locus YNR052C, strain pop2, stronger effect = lower value 0.241 | S. cerevisiae deletion strains, locus YOL006C, strain TOP1, stronger effect = lower value 0.107 | S. cerevisiae deletion strains, locus YOL147C, strain pex11, stronger effect = lower value 0.338 | S. cerevisiae deletion strains, locus YOR061W, strain CKA2, stronger effect = lower value 0.0978 | S. cerevisiae deletion strains, locus YOR069W, strain VPS5, stronger effect = lower value 0.14 | S. cerevisiae deletion strains, locus YOR136W, strain idh2, stronger effect = lower value 0.248 | S. cerevisiae deletion strains, locus YOR144C, strain elg1, stronger effect = lower value 0.425 | S. cerevisiae deletion strains, locus YOR184W, strain ser1, stronger effect = lower value 0.335 | S. cerevisiae deletion strains, locus YOR316C, strain cot1, stronger effect = lower value 0.377 | S. cerevisiae deletion strains, locus YPL055C, strain LGE1, stronger effect = lower value 0.174 | S. cerevisiae deletion strains, locus YPL241C, strain CIN2, stronger effect = lower value 0.648 | S. cerevisiae deletion strains, locus YPR119W, strain clb2, stronger effect = lower value 0.623 | S. cerevisiae deletion strains, locus YPR141C, strain kar3, stronger effect = lower value 0.383 | S. cerevisiae deletion strains, locus YPR163C, strain tif3, stronger effect = lower value 0.134 | S. cerevisiae deletion strains, locus YPR167C, strain met16, stronger effect = lower value 0.427 | S. cerevisiae deletion strains, strain wtn01, stronger effect = lower value 0.245 | S. cerevisiae strains, strain wild type, stronger effect = lower value 0.27
